Data published in PubChem BioAssay.
Calls of active or inactive are those of the source. Cut-off read from the data, not from the text of the source, unless noted: active = inhibition above about 80%; inactive = the rest.

Legend:
[1] = growth inhibition of RCMB18 medulloblastoma cells, cell-based, cisplatin and BGB IC40 combos (AID 1671462); conditions: stronger effect = higher value;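 note: cells exposed to compound for four days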
[2] = growth inhibition of CRL1545 osteosarcoma cells, cell-based, cisplatin and BGB IC20 combos (AID 1671464); conditions: stronger effect = higher value;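 note: cells exposed to compound for 96 hours before readout; 0% = vehicle DMSO and 100% = high DMSO killing control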
[3] = LFS_MB_P medulloblastoma growth inhibition, cell-based, chromothripsis tumors, cisplatin or BGB combos (AID 1671449); conditions: LFS_MB_P medulloblastoma cells;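 note: cells exposed for 96 hours; 0% = vehicle DMSO and 100% = killing by high DMSO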
[4] = HDN33 neuroblastoma growth inhibition, cell-based, chromothripsis tumors, cisplatin or BGB combos (AID 1671450); conditions: HDN33 neuroblastoma cells, stronger effect = higher value;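 note: cells exposed to compound for four days; 0% = vehicle DMSO and 100% = cell killing by high DMSO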
[5] = ICB984 medulloblastoma cell growth inhibition, synergistic combos for chromothripsis tumors, cisplatin or BGB combos (AID 1671451; call rule not given here;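 note: cells exposed for 96 hours before readout; 0% = vehicle DMSO and 100% = killing by high DMSO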); conditions: ICB984 medulloblastoma cells, drug combinations, stronger effect = higher value
[6] = LFS_MB_1R medulloblastoma cell growth inhibition, synergistic combos for chromothripsis tumors, cisplatin or BGB combos (AID 1671452); conditions: LFS_MB_1R medulloblastoma cells, stronger effect = higher value;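 note: cells exposed for 96 hours before readout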
[7] = HTB85 osteosarcoma cell growth inhibition, synergistic combos for chromothripsis tumors, BGB or cisplatin IC20 combos (AID 1671453); conditions: HTB85 osteosarcoma cells, drug combinations, stronger effect = higher value;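 note: cells exposed for 96 hours before readout; 0% = vehicle DMSO and 100% = high DMSO killing control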
[8] = CRL2098 osteosarcoma cell growth inhibition, synergistic combos for chromothripsis tumors, BGB or cisplatin IC20 combos (AID 1671454); conditions: CRL2098 osteosarcoma cells, drug combinations, stronger effect = higher value;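 note: cells exposed for 96 h before readout; 0% = vehicle DMSO and 100% = killing by high DMSO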
[9] = HD-MB03 medulloblastoma cell growth inhibition, synergistic combos for chromothripsis tumors, BGB or cisplatin IC20 combos (AID 1671455; in the data active = inhibition above about 83%;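 note: 0% = vehicle DMSO and 100% = high DMSO as cytotoxic control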); conditions: HD-MB03 medulloblastoma cells, stronger effect = higher value
[10] = UWB1.289 ovarian carcinoma cell growth inhibition, synergistic combos for chromothripsis tumors, BGB or cisplatin combos (AID 1671456); conditions: UWB1.289 ovarian carcinoma cells, stronger effect = higher value;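 note: cells exposed to compound for four days; 0% = vehicle DMSO and 100% = killing by high DMSO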
[11] = LFS_MB_2R medulloblastoma cell growth inhibition, synergistic combos for chromothripsis tumors, cisplatin combos (AID 1671457); conditions: LFS_MB_2R medulloblastoma cells, stronger effect = higher value;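 note: cells exposed to compound for four days before readout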
[12] = MDA-MB-436 breast carcinoma cell growth inhibition, synergistic combos for chromothripsis tumors, BGB or cisplatin combos (AID 1671458; call rule not given here;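 note: cells exposed for 96 hours; 0% = vehicle DMSO and 100% = killing by high DMSO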); conditions: MDA-MB-436 breast carcinoma growth inhibition, drug combinations, stronger effect = higher value
[13] = UWB1.289_BRCA1 ovarian cancer growth, cell-based, BGB or cisplatin combinations (AID 1671459); conditions: UWB1.289 BRCA1 ovarian carcinoma, drug combinations, stronger effect = higher value
[14] = human astrocyte viability loss, single and combined drugs, cytotoxicity control for chromothriptic childhood tumor combination screen, cell-based, BGB or cisplatin IC20 combos (AID 1671460); conditions: Human astrocytes, drug combinations, stronger effect = higher value;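 note: cells exposed to compounds for 96 hours before viability readout; 0% = vehicle and 100% = killing control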
[15] = growth inhibition of BT084 medulloblastoma cells, cell-based, ICGC_MB145, cisplatin and BGB IC40 combos (AID 1671461); conditions: drug combinations, stronger effect = higher value;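 note: cells exposed to drugs for 96 hours; 0% = vehicle DMSO and 100% = high DMSO full killing control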
[16] = measured here: BGB IC40 combination, at 0.05 µM
[17] = measured here: combination with cisplatin, at 0.5 µM
[18] = measured here: with BGB IC20 combination, at 0.5 µM
[19] = measured here: with cisplatin IC20 combination, at 0.5 µM
[20] = measured here: combination with BGB IC40, at 0.05 µM
[21] = measured here: combination with cisplatin, at 5 µM

CC1CNC(=O)NC1=O (stereo unspecified)
inhibition [1, 16]: -20.6% | inhibition [1, 17]: -13.2% | inhibition ([1]; single agent, at 5 µM): -49.2% | inhibition ([2]; at 0.5 µM): -21.8% (inactive) | inhibition [2, 18]: -10.4% | inhibition [2, 19]: -27.5% | inhibition ([2]; single agent, at 0.05 µM): 3.21% | inhibition ([2]; single agent, at 5 µM): -10.2%

O=C1C(=Cc2cccnc2)C(=O)c2ccccc21
inhibition ([3]; at 0.5 µM, stronger effect = higher value): -18.2% (inactive) | inhibition ([3]; measured here: combination with BGB IC20, at 0.005 µM): -17.1% | inhibition ([3]; measured here: combination with BGB IC40, at 0.005 µM): 67.5% | inhibition [3, 20]: -27.5% | inhibition ([3]; measured here: combination with cisplatin, at 0.5 µM, stronger effect = higher value): -45.6% | inhibition ([3]; measured here: combination with cisplatin, at 5 µM, stronger effect = higher value): -16.1% | inhibition ([4]; BGB combo, at 5 µM): -24.2% | inhibition ([4]; at 0.5 µM): -0.8% (inactive) | inhibition ([4]; cisplatin combo, at 5 µM): -15.7% | inhibition [4, 18]: -14.2% | inhibition [4, 19]: 14.1% | inhibition ([4]; single agent, at 5 µM): -16.1% | inhibition ([5]; BGB IC20 combo, at 0.005 µM): 0.337% | inhibition ([5]; BGB IC40 combo, at 0.005 µM): -13.1% | inhibition ([5]; BGB IC40 combo, at 0.05 µM): -4.84% | inhibition ([5]; at 0.5 µM): -25.7% (inactive) | inhibition ([5]; cisplatin combo, at 0.05 µM): -10.2% | inhibition ([5]; cisplatin combo, at 0.5 µM): -37.3% | inhibition ([5]; cisplatin combo, at 5 µM): -28.8% | inhibition ([5]; measured here: 5 uM single agent, at 5 µM): -20.5% | inhibition ([6]; at 0.5 µM): -8.72% (inactive) | inhibition [6, 20]: -20.3% | inhibition [6, 17]: -8.61% | inhibition [6, 21]: -32.8% | inhibition ([7]; at 0.5 µM): -5.81% (inactive) | inhibition ([7]; measured here: with BGB IC20, at 0.5 µM): 0.006% | inhibition ([7]; measured here: with BGB IC20, at 5 µM): -4.06% | inhibition ([7]; measured here: with cisplatin IC20, at 0.5 µM): -17.7% | inhibition ([7]; measured here: with cisplatin IC20, at 5 µM): 0.224% | inhibition ([7]; single agent, at 5 µM): 6.13% | inhibition ([8]; at 0.5 µM): -26.6% (inactive) | inhibition ([8]; measured here: combination with BGB at IC20, at 0.5 µM): -25.9% | inhibition ([8]; measured here: combination with cisplatin at IC20, at 0.5 µM): -22.2% | inhibition ([9]; at 0.5 µM): -8.47% (inactive) | inhibition ([9]; measured here: combo with BGB at IC20, at 0.5 µM): -12% | inhibition ([9]; measured here: combo with cisplatin at IC20, at 0.5 µM): -5.96% | inhibition ([10]; at 0.5 µM): 0.75% (inactive) | inhibition ([10]; measured here: inhibition with BGB combination, at 0.05 µM): 2.81% | inhibition ([10]; measured here: inhibition with cisplatin combination, at 0.05 µM): -5.97% | inhibition ([11]; at 0.5 µM): -15.3% (inactive) | inhibition [11, 17]: -19.2% | inhibition [11, 21]: -18.7% | inhibition ([12]; at 0.5 µM): -13.9% (inactive) | inhibition ([12]; measured here: BGB combination, at 0.5 µM): -13.8% | inhibition ([12]; measured here: BGB combination, at 5 µM): -19.4% | inhibition ([12]; measured here: cisplatin combination, at 0.5 µM): -27.6% | inhibition ([12]; measured here: cisplatin combination, at 5 µM): -23.4% | inhibition ([13]; BGB combination, concentration series, at 5 µM): -3.65% | inhibition ([13]; at 0.5 µM): -0.75% (inactive) | inhibition ([13]; cisplatin combination, concentration series, at 5 µM): 4.94% | inhibition ([14]; at 0.5 µM): 5.07% (inactive) | inhibition ([14]; measured here: combo with BGB IC20, at 0.5 µM): -3.05% | inhibition ([14]; measured here: combo with cisplatin IC20, at 0.5 µM): 0.407% | inhibition ([15]; at 0.5 µM): -7.01% (inactive) | inhibition ([15]; cisplatin combination, at 0.5 µM): -1.5% | inhibition ([15]; cisplatin combination, at 5 µM): -101% | inhibition ([15]; measured here: BGB IC40 combination 0.05 uM, at 0.05 µM): -30.3% | inhibition ([15]; single agent, at 5 µM): 9.68% | inhibition ([1]; at 0.5 µM): -13.1% (inactive) | inhibition ([1]; cisplatin combo, at 5 µM): 4.14% | inhibition [1, 16]: -19.1% | inhibition [1, 17]: -37% | inhibition ([1]; single agent, at 5 µM): -5.07% | inhibition ([2]; at 0.5 µM): 3.87% (inactive) | inhibition [2, 18]: -10.3% | inhibition [2, 19]: 9.52% | inhibition ([2]; single agent, at 0.05 µM): -45.6% | inhibition ([2]; single agent, at 5 µM): -28.3%
